Records with an inconclusive call do not appear. Entries that show only a call come without a potency. Values without a mark were called inactive. Calls of active or inactive are those of the source. Unless noted, calls follow the shape of the dose curve; as a rule, active = well fitted curve in the direction sought with a large enough effect in the repeat runs; inconclusive = weak or mixed curves; inactive = no such curve, though single readings can be large; an effect the other way counts as inactive or inconclusive.
Experiments:
[1] = target: Luciferin 4-monooxygenase (Photinus pyralis) (UniProt P08659); assay: qHTS assay to identify small molecule inhibitors of firefly luciferase (AID 1224835); also: nearly all actives have a fitted effect of over 25% in size; also: potency is read from the fitted curve at half-maximal effect; settings: purified P. pyralis luciferase, luminescence inhibition; series mostly up to 115 µM
Outline: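 Inhibition of purified Photinus luciferase is measured by luminescence. Substrate levels (D-luciferin, ATP) sit at their KM values. Each compound is tested in a concentration series.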

[2] = qHTS assay to identify small molecule agonists of the constitutive androstane receptor (CAR) signaling pathway - cell viability counter screen (AID 1224836); settings: HepG2-CYP2B6-hCAR viability, CellTiter-Fluor, 23 h, PK11195 added to every well; series mostly up to 92.4 µM; also: nearly all actives have a fitted effect of over 45% in size; also: potency is read from the fitted curve at half-maximal effect
Outline: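 Double-stable HepG2 hepatoma cells (hCAR plus CYP2B6-2.2kb) are treated for 23 h at 37 C with test compounds in 15-point concentration series. PK11195 at 0.75 uM final is co-added. Cell viability is quantified by CellTiter-Fluor.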

[3] = qHTS assay to identify small molecule antagonists of the constitutive androstane receptor (CAR) signaling pathway - cell viability counter screen (AID 1224837); settings: HepG2-CYP2B6-hCAR viability, CellTiter-Fluor, 23 h, co-treated with 50 nM CITCO; series mostly up to 92.4 µM; also: nearly all actives have a fitted effect of over 45% in size; also: potency is read from the fitted curve at half-maximal effect
Outline: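 Viability was measured with CellTiter-Fluor in a HepG2 line carrying stably transfected hCAR and a CYP2B6-2.2kb construct. Cells were exposed for 23 hr at 37 C to 15 compound concentrations with 50 nM CITCO as agonist.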

[4] = qHTS assay to identify small molecule antagonists of the estrogen related receptor signaling pathway with the pleiotropic PPARgamma coactivator (PGC) from Tox21 10K library - cell viability counter screen (AID 1224840; active = well fitted cell-killing curve with a large enough effect in the repeat runs, not every such curve was filed as active; also: nearly all actives have a fitted effect of over 40% in size; also: potency is read from the fitted curve at half-maximal effect); settings: PGC/ERR reporter cells viability, CellTiter-Fluor, 17.5 h; series mostly up to 92.4 µM
Outline: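 Multiplexed viability counter screen in the PGC/ERR cell line: cells treated with DMSO-dissolved compounds for 17.5 hours at 37 C, then viability measured as CellTiter-Fluor fluorescence.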

[5] = target: Thyrotropin receptor (Homo sapiens) (UniProt P16473); assay: qHTS assay to identify small molecule agonists of the thyroid stimulating hormone receptor (TSHR) signaling pathway (AID 1224843; calls by dose curve; also: nearly all actives have a fitted effect of over 45% in size; also: potency is read from the fitted curve at half-maximal effect); settings: TSHR-HEK293 cells, cAMP HTRF, agonist mode, 30 min; series mostly up to 92.4 µM
Outline: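 A cell-based cAMP HTRF format was run in TSHR-transfected HEK293 cells, 800 per well. Treatment: 30 min, room temperature. Detection: 1 h with labelled cAMP and anti-cAMP cryptate. Concentration-response over 15 points, three replicates.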

[6] = qHTS assay to identify small molecule agonists of the hypoxia (HIF-1) signaling pathway - cell viability counter screen (AID 1224844; calls by dose curve; also: nearly all actives have a fitted effect of over 50% in size; also: potency is read from the fitted curve at half-maximal effect); settings: HRE-bla ME-180 viability, CellTiter-Glo luminescence, 17 h; series mostly up to 76.8 µM
Outline: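 Cytotoxicity was measured in parallel with the HRE-driven beta-lactamase readout: after 17 hrs of compound exposure at 37C, HRE-bla ME-180 cells received CellTiter-Glo and luminescence was recorded 30 min later.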

[7] = qHTS assay to identify small molecule agonists of H2AX (AID 1224845; active = well fitted activation curve with a large enough effect in the signal ratio in the repeat runs, not every such curve was filed as active; the % refers to the signal ratio; also: potency is read from the fitted curve at half-maximal effect); settings: CHO-K1 phospho-H2AX Ser139 HTRF, 3 h; series mostly up to 154 µM
Outline: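 Phospho-H2AX Ser139 measured by HTRF (ex 320 nm; em 665 and 620 nm) after 24 hr antibody incubation. Compounds, 15 concentrations, 0.76% DMSO, were applied to CHO-K1 cells for 3hr at 37C before lysis.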

[8] = qHTS assay to identify small molecule agonists of the hypoxia (HIF-1) signaling pathway (AID 1224846; active = well fitted activation curve with a large enough effect in the signal ratio in the repeat runs, not every such curve was filed as active; the % refers to the signal ratio); settings: HRE-bla ME-180 cells, beta-lactamase ratio, 17 h; series mostly up to 76.8 µM
Outline: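 Compounds from the Tox21 10K library, dissolved in DMSO, are tested for induction of a hypoxia response element–controlled beta-lactamase reporter in ME-180 cells. Exposure lasts 17 hrs at 37C after a 5 hr settling period, followed by CCF4-AM FRET substrate.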

[9] = qHTS assay to identify small molecule antagonists of the estrogen related receptor (ERR) signaling pathway from Tox21 library - cell viability counter screen (AID 1224834); settings: ERR reporter cells viability, CellTiter-Fluor, 17.5 h; series mostly up to 92.4 µM; also: nearly all actives have a fitted effect of over 30% in size; also: potency is read from the fitted curve at half-maximal effect
Outline: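 ERR cells, 2,000/well; 6 h settle at 37 C/5% CO2; pin-tool compound transfer in DMSO; 17.5 h at 37 C; CellTiter-Fluor, 30 min; fluorescence intensity.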

[10] = target: Nuclear receptor subfamily 1 group I member 3 (Homo sapiens) (UniProt Q14994); assay: qHTS assay to identify small molecule antagonists of the constitutive androstane receptor (CAR) signaling pathway (AID 1224838); settings: HepG2-CYP2B6-hCAR luciferase, CITCO-stimulated, 24 h; series mostly up to 92.4 µM;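 also: HepG2 cells stably expressing hCAR with CYP2B6 luciferase reporter stimulated by CITCO; nearly all actives have a fitted effect of over 40% in size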; also: potency is read from the fitted curve at half-maximal effect
Outline: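 Antagonist mode used CITCO at a final 50 nM to activate CAR in human hepatoma HepG2 cells carrying stable hCAR and a 2.2 kb CYP2B6 promoter-luciferase construct. Compounds were tested at 15 concentrations over 24 h, with luminescence as the end point.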

[11] = target: Nuclear receptor subfamily 1 group I member 3 (Homo sapiens) (UniProt Q14994); assay: qHTS assay to identify small molecule agonists of the constitutive androstane receptor (CAR) signaling pathway (AID 1224839); settings: HepG2 hCAR CYP2B6-luciferase, agonist mode, 24 h; series mostly up to 92.4 µM; also: nearly all actives have a fitted effect of over 15% in size; also: potency is read from the fitted curve at half-maximal effect
Outline: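 Readout: firefly luciferase luminescence via ONE-Glo. System: HepG2 double-stable for hCAR and CYP2B6-2.2kb. Conditions: 15-point compound titration, PK11195 at 0.75 uM final, 24 h incubation.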

[12] = qHTS assay to identify small molecule antagonists of the estrogen related receptor signaling pathway with the pleiotropic PPARgamma coactivator (PGC) from Tox21 10K library (AID 1224841; call rule not given here; also: actives are mostly falling curves and most rising ones were filed inactive; nearly all actives have a fitted effect of over 50% in size; also: potency is read from the fitted curve at half-maximal effect); settings: PGC/ERR reporter cell line, ONE-Glo luciferase, 18 h; series mostly up to 92.4 µM
Outline: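 Steps: plate 2,000 PGC/ERR cells per well; incubate 6 h at 37 C with 5% CO2; transfer compounds from DMSO stocks by pin tool; incubate 18 h at 37 C; add One-Glo; measure luminescence 30 min later.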

[13] = qHTS assay to identify small molecule agonists of the estrogen related receptor signaling pathway with the pleiotropic PPARgamma coactivator (PGC) from Tox21 10K library (AID 1224842); settings: PGC/ERR reporter cell line, luciferase ONE-Glo, 18 h; series mostly up to 92.4 µM; also: nearly all actives have a fitted effect of over 15% in size
Outline: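 Luminescence from One-Glo (30 min, room temperature) measured after PGC/ERR cells had 18 h at 37 C with pinned compound (23 nL in DMSO). Cells had been seeded at 2,000 per well and pre-incubated 6 h.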

Chain of Thyrotropin receptor (Homo sapiens) (P16473 whole entry, looked up): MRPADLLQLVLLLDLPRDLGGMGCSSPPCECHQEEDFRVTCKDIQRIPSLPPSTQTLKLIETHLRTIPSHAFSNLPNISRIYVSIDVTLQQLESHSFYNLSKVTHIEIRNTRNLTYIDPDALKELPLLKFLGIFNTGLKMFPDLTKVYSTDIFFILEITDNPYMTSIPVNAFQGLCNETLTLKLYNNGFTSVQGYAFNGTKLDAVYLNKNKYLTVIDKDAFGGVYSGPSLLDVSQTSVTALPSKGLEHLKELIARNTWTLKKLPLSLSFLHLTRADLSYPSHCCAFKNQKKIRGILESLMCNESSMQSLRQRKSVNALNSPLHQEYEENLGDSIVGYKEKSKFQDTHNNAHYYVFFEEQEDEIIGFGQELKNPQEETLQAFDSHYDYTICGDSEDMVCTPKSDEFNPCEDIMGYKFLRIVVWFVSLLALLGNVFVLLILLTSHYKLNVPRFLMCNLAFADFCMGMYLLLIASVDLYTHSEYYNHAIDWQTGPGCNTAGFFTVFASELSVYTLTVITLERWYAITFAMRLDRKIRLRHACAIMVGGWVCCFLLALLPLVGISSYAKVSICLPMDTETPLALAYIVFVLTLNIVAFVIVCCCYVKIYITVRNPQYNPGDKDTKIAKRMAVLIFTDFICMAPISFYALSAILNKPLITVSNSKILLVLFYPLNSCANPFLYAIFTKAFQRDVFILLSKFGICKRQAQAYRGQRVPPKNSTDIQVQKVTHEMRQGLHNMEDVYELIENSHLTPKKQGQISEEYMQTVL
Chain of Luciferin 4-monooxygenase (Photinus pyralis) (P08659 whole entry, looked up): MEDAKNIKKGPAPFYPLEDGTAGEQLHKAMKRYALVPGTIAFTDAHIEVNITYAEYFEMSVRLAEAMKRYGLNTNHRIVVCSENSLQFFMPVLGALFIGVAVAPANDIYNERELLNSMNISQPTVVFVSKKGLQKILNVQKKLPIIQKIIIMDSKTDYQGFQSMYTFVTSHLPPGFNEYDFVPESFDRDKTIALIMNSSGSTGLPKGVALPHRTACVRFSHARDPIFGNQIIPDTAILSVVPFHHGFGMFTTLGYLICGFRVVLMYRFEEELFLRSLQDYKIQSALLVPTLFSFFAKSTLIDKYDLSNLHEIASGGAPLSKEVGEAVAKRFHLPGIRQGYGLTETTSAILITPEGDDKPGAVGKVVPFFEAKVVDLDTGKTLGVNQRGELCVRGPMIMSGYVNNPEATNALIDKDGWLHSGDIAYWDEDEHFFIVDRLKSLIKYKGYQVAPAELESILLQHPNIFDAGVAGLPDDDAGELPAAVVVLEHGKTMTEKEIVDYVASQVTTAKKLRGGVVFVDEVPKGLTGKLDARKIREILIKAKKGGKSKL
Chain of Nuclear receptor subfamily 1 group I member 3 (Homo sapiens) (Q14994 whole entry, looked up): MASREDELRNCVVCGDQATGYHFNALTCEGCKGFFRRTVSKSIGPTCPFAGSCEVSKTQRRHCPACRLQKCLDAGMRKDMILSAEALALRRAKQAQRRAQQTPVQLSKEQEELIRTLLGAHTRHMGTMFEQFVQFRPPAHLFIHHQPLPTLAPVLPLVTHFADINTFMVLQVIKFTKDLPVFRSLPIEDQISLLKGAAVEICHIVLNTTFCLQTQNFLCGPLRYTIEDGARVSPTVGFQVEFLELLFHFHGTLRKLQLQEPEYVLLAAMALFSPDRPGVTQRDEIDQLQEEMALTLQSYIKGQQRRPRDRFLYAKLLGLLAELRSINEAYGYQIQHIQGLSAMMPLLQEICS

CC1=CC[C@@H](C(C)(C)O)CC1
Potency [1]: inactive
Potency [2]: inactive
Potency [3]: inactive
Potency [4]: inactive
Potency [5]: inactive
Potency [6]: inactive
Potency [7]: inactive
Potency [8]: inactive

O=C1C=CC(=O)N1c1cccc(N2C(=O)C=CC2=O)c1
Potency [9]: 54.5 µM (active)
Potency [10]: 61.1 µM (active)
Potency [11]: inactive
Potency [4]: 34.4 µM (active)
Potency [12]: 77 µM (active)
Potency [13]: inactive
Potency [5]: 5.45 µM (active)
Potency [6]: 11 µM (active)
Potency [7]: inactive

CC(C)(C)C1=CC(=O)C(C(C)(C)C)=CC1=O
Potency [1]: inactive
Potency [2]: inactive
Potency [3]: inactive
Potency [10]: inactive
Potency [11]: 21.1 µM (active)
Potency [4]: inactive
Potency [12]: inactive
Potency [13]: inactive
Potency [5]: 9.44 µM (active)
Potency [8]: inactive

CCCCCCCCCCCCN1CCCC1=O
Potency [1]: 44.8 µM (active)
Potency [2]: inactive
Potency [3]: inactive
Potency [10]: inactive
Potency [11]: 54.5 µM (active)
Potency [4]: inactive
Potency [12]: inactive
Potency [13]: inactive
Potency [7]: inactive

CCN(CCC#N)c1ccc(N=Nc2ccc([N+](=O)[O-])cc2)cc1
Potency [1]: inactive
Potency [2]: inactive
Potency [3]: inactive
Potency [10]: inactive
Potency [11]: 13.7 µM (active)
Potency [4]: inactive
Potency [12]: inactive
Potency [5]: inactive
Potency [6]: inactive
Potency [7]: inactive
Potency [8]: inactive

CC(CC(C)(C)C)CC(C)(C)CC(C)(C)C (stereo not drawn)
Potency [1]: inactive
Potency [2]: inactive
Potency [3]: inactive
Potency [10]: inactive
Potency [11]: inactive
Potency [4]: inactive
Potency [5]: inactive
Potency [6]: inactive
Potency [7]: inactive

Nc1ccc(Cl)c([N+](=O)[O-])c1
Potency [1]: inactive
Potency [2]: inactive
Potency [3]: inactive
Potency [4]: inactive
Potency [6]: inactive
Potency [7]: inactive
Potency [8]: inactive

COc1ccc2ccccc2c1
Potency [1]: inactive

Cc1ccc(C2OC[C@@H]3OC(c4ccc(C)cc4)O[C@H]([C@H](O)CO)[C@@H]3O2)cc1 (stereo partly drawn)
Potency [1]: inactive
Potency [2]: inactive
Potency [3]: inactive
Potency [4]: inactive
Potency [5]: inactive
Potency [6]: inactive
Potency [7]: inactive
Potency [8]: inactive

CC(=O)N(C)C
Potency [1]: inactive

C=C(C)C1CCC(C)CC1O (stereo not drawn)
Potency [1]: inactive
Potency [2]: inactive
Potency [3]: inactive
Potency [4]: inactive
Potency [5]: inactive
Potency [6]: inactive
Potency [7]: inactive
Potency [8]: inactive

CCc1cccc(C)c1N(C(=O)CS(=O)(=O)O)C(C)COC (stereo not drawn)
Potency [1]: inactive
Potency [2]: inactive
Potency [3]: inactive
Potency [10]: inactive
Potency [11]: inactive
Potency [4]: inactive
Potency [5]: inactive
Potency [6]: inactive
Potency [7]: inactive
Potency [8]: inactive

CC(C)(C)c1ccc(OC2CCCCC2O)cc1 (stereo not drawn)
Potency [1]: 31.7 µM (active)
Potency [2]: inactive
Potency [3]: inactive
Potency [10]: inactive
Potency [11]: 27.3 µM (active)
Potency [4]: inactive
Potency [5]: inactive
Potency [6]: inactive
Potency [7]: inactive
Potency [8]: inactive

CN[C@H]1CC[C@@H](c2ccc(Cl)c(Cl)c2)c2ccc(S(N)(=O)=O)cc21
Potency [1]: inactive
Potency [2]: 61.1 µM (active)
Potency [3]: 61.1 µM (active)
Potency [10]: 61.1 µM (active)
Potency [11]: inactive
Potency [4]: 61.1 µM (active)
Potency [13]: inactive
Potency [8]: inactive

COc1cc(C(C)C)ccc1C
activity change, negative = inhibition [1]: 1.91% [at 23.6 µM]
viability change, negative = cytotoxic [2]: 2.67% [at 19 µM]
activity change, negative = cytotoxicity [3]: 1.68% [at 19 µM]
activity, negative = inhibition [10]: -11.9% [at 19 µM]
activation [11]: -0.0502% [at 19 µM]
viability change, negative = cytotoxic [4]: -28.8% [at 19 µM]
activation [5]: 6.84% [at 19 µM]
activity change, negative = cytotoxicity [6]: 21.3% [at 15.8 µM]
activation (H2AX phosphorylation) [7]: 0.221% [at 31.6 µM]
activation [8]: -0.0499% [at 15.8 µM]

CCCCNc1ccc(NCCCC)c2c1C(=O)c1ccccc1C2=O
viability change, negative = cytotoxic [9]: -12.4% [at 19 µM]
viability change, negative = cytotoxic [4]: -1.23% [at 19 µM]
activation [5]: -9.62% [at 19 µM]
activity change, negative = cytotoxicity [6]: -26.2% [at 15.8 µM]

C=C1C(CCl)(CCl)C2(Cl)C(Cl)C(Cl)C1(Cl)C2(Cl)Cl (stereo not drawn)
Potency [1]: inactive
Potency [2]: inactive
Potency [3]: inactive
Potency [10]: inactive
Potency [11]: 8.53 µM (active)
Potency [4]: 53.8 µM (active)
Potency [12]: 60.4 µM (active)
Potency [13]: inactive
Potency [5]: 17 µM (active)
Potency [6]: 24.3 µM (active)
Potency [7]: 99.6 µM (active)

Nc1ccc(N)c([N+](=O)[O-])c1
Potency [1]: 35.6 µM (active)

Cc1ccc(C=O)cc1
Potency [1]: inactive
Potency [2]: inactive
Potency [3]: inactive
Potency [4]: inactive
Potency [5]: inactive
Potency [6]: inactive
Potency [7]: inactive
Potency [8]: inactive
